A selection: hits, their analogues and other compounds. The true share with any hit is near 7.3%.
VACV mCherry inh: vaccinia inhibition (mCherry reporter); hit rate 0.63% among 310,000; AID 720579; Potency, µM (titrated, usually from 36.5 µM), inactives show top-dose activity change, negative = inhibition, actives largely listed as inhibitors; Vaccinia virus mCherry reporter infection, fluorescence; calls by dose curve; tested in A549 cells; also: potency is read from the fitted curve at half-maximal effect; nearly all actives have a fitted effect of over 35% in size
HCV inhibitor: inhibitors of hepatitis C virus infection. Huh7.5.1 HCVcc-Cre infection, luciferase reporter, 44 h. Potency, µM (doses to about 41.8 µM), inactives show at the highest dose activity change, negative = inhibition, usual class: inhibitors. hit rate 3.4% among 340,000. AID 651820; active = well fitted inhibition curve with a large enough effect; inconclusive = small, poorly fitted or top-dose-only effect, or another doubt; inactive = no such curve, though single readings can be large or run the other way; also: potency is read from the fitted curve at half-maximal effect
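Reporter virus HCVcc-Cre (~0.5 moi) infects cells exposed to compound; seeding density 1,000 cells/well with 4 h settling beforehand. Luminescence, 15 sec read, taken 44 h post-infection following a 15 min RT substrate incubation.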
FMDV inh: antivirals against foot and mouth disease virus; FMDV antiviral cell-based qHTS; Potency, µM (highest dose often 57.9 µM), inactives show at the highest dose activity change, negative = inhibition, actives largely listed as inhibitors; hit rate 1.2% among 410,000; calls by dose curve; tested in HEK293T cells; also: read-out not given here; potency is read from the fitted curve at half-maximal effect; nearly all actives have a fitted effect of over 45% in size
Vaccinia Venus: vaccinia inhibition (Venus reporter). Vaccinia virus Venus reporter expression, fluorescence. hit rate 0.46% among 330,000. Potency, µM (titrated, usually from 36.5 µM), inactives show top-dose activity change, negative = inhibition, hits mostly inhibitors; calls by dose curve; tested in A549 cells; also: potency is read from the fitted curve at half-maximal effect; nearly all actives have a fitted effect of over 30% in size
HCMV inh: human cytomegalovirus inhibition | HFF cells, HCMV-luciferase reporter, 72 h; hits give low values | hit rate 4.5% among 410,000 | AID 1259415 | activity change, negative = inhibition, % at 57.5 µM; in the data active = activity change below about -60%; inconclusive = no clear call, values can overlap the other calls; inactive = above about -39%
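Inhibition of viral replication was scored as loss of reporter luminescence in HFFs infected with HCMV-luciferase (MOI 1 PFU/cell) for 72 h; compounds tested at 2 doses, normalized to buffer and Salinomycin controls.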
The depositor's hits bear a star; ! = not active in a repeat; [ ] = another dose, or the depositor's remark. % is scaled to controls: 0 for no effect and ±100 for the full control effect.

What do the screens show for `O=C(N/N=C/c1ccc(O)cc1)c1[nH]c2ccc(Br)cc2c1-c1ccccc1`?
HCV inhibitor: 2.6%; FMDV inh: -18.6%; HCMV inh: -93.8*

How did CCCCN1C(=O)c2[nH]nc(-c3ccccc3O)c2C1c1ccc(OCc2ccccc2)c(OC)c1 (stereo not drawn) do in these assays?
VACV mCherry inh: -23.7%; FMDV inh: -25.4%; Vaccinia Venus: -18.2%; HCMV inh: inconclusive

Results for CCOC1=C2CN(S(=O)(=O)c3ccc(C)cc3)[C@@H](c3cccs3)C[C@H]2[C@H]2C(=O)N(c3ccccc3)C(=O)[C@H]2C1 ?
VACV mCherry inh: -4.3%; FMDV inh: -8.5%; Vaccinia Venus: -16.1%; HCMV inh: -12.7

How did CCn1c2ccccc2c2cc(NC(=O)COc3ccccc3)ccc21 do in these assays?
VACV mCherry inh: -25.9%; HCV inhibitor: inconclusive; FMDV inh: -26.2%; Vaccinia Venus: inconclusive; HCMV inh: -39.7

How did COc1ccccc1OCC(=O)Nc1sc2c(c1C(N)=O)CCC2 do in these assays?
HCV inhibitor: inconclusive; FMDV inh: -1.1%; HCMV inh: -3.0

How did Cc1cc(C)c(C)c(S(=O)(=O)Nc2ccc3cn[nH]c3c2)c1C do in these assays?
HCV inhibitor: 12.6µM*; FMDV inh: -10.1%; HCMV inh: -84.3*

How did O=C(COC(=O)c1cc(Cl)nc(Cl)c1)Nc1ccc(Cl)c(S(=O)(=O)N2CCOCC2)c1 do in these assays?
VACV mCherry inh: inactive; HCV inhibitor: 2.2%; FMDV inh: -10.0%; Vaccinia Venus: -9.7%; HCMV inh: -5.1

What do the screens show for `Cc1ccc(NC(=O)CSc2nc3ncccc3[nH]2)cc1F`?
VACV mCherry inh: -0.3%; FMDV inh: 21.0%; Vaccinia Venus: -2.3%; HCMV inh: 23.2

Results for COc1cc2c3nnc(-c4ccc(F)cc4)c-3cn(Cc3ccc(C)cc3)c2cc1OC ?
VACV mCherry inh: -2.7%; HCV inhibitor: 6.4%; FMDV inh: -24.3%; Vaccinia Venus: -28.1%; HCMV inh: -18.8

What do the screens show for `CC1CCC(NC(=O)c2ccc(CS(=O)(=O)c3ccc(Cl)cc3)o2)CC1` (stereo not drawn)?
VACV mCherry inh: -9.0%; FMDV inh: 31.6µM*; Vaccinia Venus: -4.5%; HCMV inh: -7.1

What do the screens show for `S=C(NCc1ccncc1)Nc1ccc(Cl)cc1Cl`?
HCV inhibitor: -14.6%; FMDV inh: -20.3%; HCMV inh: inconclusive

What do the screens show for `CCN(CC)C(=O)C1=C(C)N(CCC2=CCCCC2)C(=O)C(CC(=O)NCc2cccs2)C1` (stereo not drawn)?
VACV mCherry inh: -11.8%; FMDV inh: 26.3%; Vaccinia Venus: -19.5%; HCMV inh: -6.5

What do the screens show for `COC(=O)COc1c(Cl)cc(Cl)c2ccc(C)nc12`?
VACV mCherry inh: inactive; HCV inhibitor: 4.9%; FMDV inh: -13.0%; Vaccinia Venus: -7.7%; HCMV inh: 9.0

Results for O=C(Nc1ccc(S(=O)(=O)N2CCOCC2)cc1)c1ccco1 ?
VACV mCherry inh: inactive; HCV inhibitor: -1.0%; FMDV inh: -15.9%; Vaccinia Venus: -9.5%; HCMV inh: 69.5

Results for O=C(Nc1cccc(Cl)c1)C1CCCN(c2ncnc3c2nc2n3CCCCC2)C1 (stereo not drawn) ?
VACV mCherry inh: -16.5%; FMDV inh: inconclusive; Vaccinia Venus: -15.2%; HCMV inh: 14.2

Results for Cc1ccc(S(=O)(=O)N(C)C)cc1NC(=O)C(C)NC(C)c1cccs1 (stereo not drawn) ?
VACV mCherry inh: -27.6%; HCV inhibitor: 7.0%; FMDV inh: -26.2%; Vaccinia Venus: -13.5%; HCMV inh: 9.2

Results for CN(C)S(=O)(=O)c1ccc(Cl)c(C(=O)Nc2cccc([N+](=O)[O-])c2)c1 ?
HCV inhibitor: 11.2µM*; FMDV inh: inconclusive; HCMV inh: -64.9*

Results for CC(C)Cc1nn2c(=O)cc(COC(=O)c3cccc(NC(=O)CCc4ccccc4)c3)nc2s1 ?
VACV mCherry inh: inactive; FMDV inh: -0.7%; Vaccinia Venus: -12.3%; HCMV inh: -10.0

What do the screens show for `CCC(C)C(=O)Nc1nnc(CCc2ccccc2)s1` (stereo not drawn)?
VACV mCherry inh: inactive; HCV inhibitor: 3.9%; FMDV inh: 34.3%; Vaccinia Venus: -12.1%; HCMV inh: 64.7

How did CSc1ccc(CNC(=O)Cn2nc(N3CCN(c4ccccc4)CC3)ccc2=O)cc1 do in these assays?
VACV mCherry inh: -13.1%; FMDV inh: inconclusive; Vaccinia Venus: -9.0%; HCMV inh: -26.4

Results for CC(C)C[C@H](NC(=O)c1nc[nH]c1C(=O)N[C@@H](CC(C)C)C(=O)OC(C)(C)C)C(=O)OCc1ccccc1 ?
VACV mCherry inh: -21.9%; HCV inhibitor: -24.0%[8.37 µM]; FMDV inh: -25.1%; Vaccinia Venus: -20.6%; HCMV inh: -101.1*

What do the screens show for `NC(=Nc1ccc(N)cc1)C(N)=Nc1ccc(N)cc1`?
VACV mCherry inh: inconclusive; HCV inhibitor: 12.1%; FMDV inh: -21.5%; Vaccinia Venus: 3.7%; HCMV inh: -65.5*

What do the screens show for `CC(=O)N1/C(=C/c2ccc(N(C)C)cc2)C(=O)c2ccccc21`?
VACV mCherry inh: -6.3%; HCV inhibitor: 24.6%; FMDV inh: 20µM*; Vaccinia Venus: -13.7%; HCMV inh: 6.8

Results for O=C1C(n2ccc3ccccc32)c2cc(OC(F)(F)F)ccc2N1Cc1ccc(C(F)(F)F)cc1 (stereo not drawn) ?
HCMV inh: -88.8*

How did COC(=O)c1ccc2c(c1)C(C)(C)C(/C=C/c1ccccc1O)=[N+]2C do in these assays?
HCV inhibitor: 7.94µM*; FMDV inh: 7.94µM*; HCMV inh: -104.1*

What do the screens show for `O=C(CSc1nnc(NC(=O)c2cccc(Br)c2)s1)NCC1CCCO1` (stereo not drawn)?
VACV mCherry inh: inactive; HCV inhibitor: 8.6%; FMDV inh: 27.6%; Vaccinia Venus: -10.4%; HCMV inh: -98.0*

How did Cc1cc(N/N=C/c2ccc(F)cc2)nc(NCc2ccccc2)n1 do in these assays?
VACV mCherry inh: inconclusive; HCV inhibitor: 11.2µM*; FMDV inh: -17.7%; Vaccinia Venus: -18.4%; HCMV inh: 5.1

Results for CCN(CC)c1ccc(NC(=O)c2sc3nc(-c4ccccc4)cn3c2C)cc1 ?
VACV mCherry inh: -6.6%; FMDV inh: -26.2%; Vaccinia Venus: inconclusive; HCMV inh: -25.3

Results for c1ccc(N2CCN(Cc3ccnc4ccccc34)CC2)cc1 ?
HCV inhibitor: 28.2µM*; FMDV inh: -4.1%; HCMV inh: -83.0*

How did Cc1noc2ncnc(Sc3c(Cl)cccc3Cl)c12 do in these assays?
VACV mCherry inh: -12.9%; HCV inhibitor: inconclusive; FMDV inh: inconclusive; Vaccinia Venus: -12.5%; HCMV inh: 15.5

Results for Cc1nn(-c2cccc(Cl)c2)c2nc(-c3ccncc3)cc(C(=O)N3CCOCC3)c12 ?
VACV mCherry inh: -6.5%; HCV inhibitor: 7.94µM*; FMDV inh: inconclusive; Vaccinia Venus: -9.3%; HCMV inh: 142.5

How did Cc1ccc(/C=N/Nc2cc(C)nc(NCc3ccccc3)n2)cc1 do in these assays?
VACV mCherry inh: inconclusive; HCV inhibitor: 7.08µM*; FMDV inh: -23.4%; Vaccinia Venus: -7.1%; HCMV inh: -11.7

How did Cc1nc(C(=O)NNC(=O)c2ccc(C(F)(F)F)cc2)cs1 do in these assays?
VACV mCherry inh: inconclusive; HCV inhibitor: inconclusive; FMDV inh: 38.2%; Vaccinia Venus: -24.9%; HCMV inh: -89.2*

Screening results deposited in PubChem BioAssay by National Center for Advancing Translational Sciences (NCATS).
